High-throughput results (PubChem)
Compounds with a hit are over-represented: about 1.6% of the library has one in this group of screens.
INS promoter inh = TRM-6 insulin promoter activity inhibition; inhibition, % at 2 µM; hit rate 0.9% among 130,000; TRM-6 cells (human fetal islet line), insulin promoter-eGFP reporter, imaging; reporter expression induced with tamoxifen;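 active = inhibition above the mean plus 3 SD, with well images judged a real hit on visual review, cut at about 60% in these data, passing the limit was not always enough; inconclusive = inhibition over the cutoff but images rejected on review; inactive = inhibition not above the cutoff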
TNFa cytotox = HUVEC cytotoxicity counter-screen, TNF alpha stimulated | HUVEC TNFalpha-stimulated, Hoechst cell count, imaging | cell count reduction, % at 2 µM | hit rate 0.17% among 93,000 | AID 848;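 active = cell count reduction exceeding the screen mean by over 5 SD, scaled to untreated wells per plate, cut at about 78% in these data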;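 note: cells counted after 24 h of TNF alpha exposure following the 1 h pretreatment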
VCAM1 TNFa inh = reduces TNF alpha induced VCAM1 expression in HUVEC; HUVEC TNFa-induced VCAM-1 immunofluorescence, high-content imaging; inhibition, % at 2 µM; hit rate 0.48% among 95,000;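 active = inhibition above the batch mean plus 3 SD, with images confirmed as a hit by eye, cut at about 37% in these data; inconclusive = inhibition above that limit but hit not confirmed in images; inactive = inhibition not above that limit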
E-sel TNF inh = TNF alpha driven E-selectin expression inhibition; HUVEC TNFa-induced E-selectin immunofluorescence, high content; inhibition, % at 2 µM; hit rate 0.71% among 120,000; AID 1246;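 active = inhibition above the batch mean plus 3 SD, and confirmed as a hit on visual image review, cut at about 43% in these data; inconclusive = passes the inhibition cutoff but fails visual image review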
cytoskel mod = cytoskeleton assembly modification; hit rate 0.18% among 91,000; AID 836; HUVEC TNFa F-actin phalloidin imaging, high content; inhibition, % at 2 µM;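 active = inhibition above the batch mean plus 3 SD and confirmed as a hit by visual image inspection, cut at about 30% in these data, passing the limit was not always enough; inconclusive = above the inhibition threshold but rejected on visual inspection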
Phagocytosis inh = macrophage phagocytosis inhibition | hit rate 0.07% among 110,000 | J774A.1 macrophage IgG-bead phagocytosis, imaging | inhibition, % at 5 µM;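 active = inhibition above the mean of the plate negative controls plus 5 SD, cut at about 13% in these data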;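 note: phagocytic index as fraction of beads internalized from green versus red external bead signal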
Numbers stand for hits; . = inactive; ? = inconclusive; / = no result given; [ ] = another dose, or the depositor's remark.

SMILES	INS promoter inh	TNFa cytotox	VCAM1 TNFa inh	E-sel TNF inh	cytoskel mod	Phagocytosis inh
Nc1ccccc1-c1nc2ccccc2[nH]1	94	.	.	.	.	.
O=C(NC(Cc1c[nH]c2ccccc12)C(=O)O)/C(=C/c1ccc2c(c1)OCO2)NC(=O)c1ccccc1 (centres undefined)	73	/	/	/	/	/
O=C(CCc1ccccc1)Nc1ncc2c(n1)CCCC2=O	/	.	.	72	.	.
COc1ccc(N2CCN(C(c3cc(OC)ccc3OC)c3nnnn3CC3CCCO3)CC2)cc1 (centres undefined)	.	.	.	.	.	/
Cc1cc(NC(=O)CSc2nnc3c4c(C)c(C)sc4ncn23)no1	/	.	.	69	.	.
Nc1cccc(-c2nc3ccccc3[nH]2)c1	75	.	.	.	.	/
COC(=O)c1ccccc1N1C(=O)[C@@H]2C(c3ccc(F)cc3)=NO[C@@H]2C1=O	/	.	.	68	.	.
Cc1ncc(CO)c2cc(C(N)=O)c(=Nc3ccccc3)oc12	/	.	.	.	36	.
CCCCn1c(-c2ccccc2)nc2c(=O)n(C)c(=O)[nH]c21	.	.	.	.	.	.
CCN(CC)c1ccc(-c2nn3c(-c4ccccc4OC)nnc3s2)cc1	/	.	97	.	.	.
Cc1cc(C(F)F)n2nc(C(=O)Nc3sc4c(c3C#N)CCC4)nc2n1	.	/	/	.	/	/
NS(=O)(=O)c1ccc(CCNC(=O)c2ccc(C#CC3(O)CCCCC3)cc2)cc1	.	/	/	.	/	/
O=C1CCCCCCC1Sc1ccccc1[N+](=O)[O-] (centres undefined)	.	.	.	.	.	.
O=C(Cc1c2ccccc2nc2ccccc12)c1ccccc1	61	/	/	.	/	.
O=C(NCCc1ccccc1)c1c(F)c(F)c(F)c(F)c1F	.	/	/	/	/	.
CC(OC(=O)c1ccco1)C(=O)NC1CCCCC1 (centres undefined)	/	.	.	86	.	.
O=C(Nc1ccc2c(c1)OCO2)C1CCCN1C(=O)OCc1ccccc1 (centres undefined)	.	/	/	.	/	.
O=C(Nc1cccc(S(=O)(=O)N2CCCCC2)c1)c1ccc(S(=O)(=O)C(F)F)cc1	/	/	/	.	/	/
c1ccc(-c2cc(-c3nc4ccccc4[nH]3)c3ccccc3n2)cc1	.	/	/	.	/	.
CCC(CC)C(=O)c1c[nH]c(C(=O)NCCCN2CCOCC2)c1	.	.	.	85.5	.	/
CCn1c(SCC(=O)Nc2cc(C)on2)nnc1-c1ccco1	.	.	.	.	.	/
COCCN(C(=O)CCC(=O)Nc1ccccn1)C(C(=O)NC1CCCC1)c1ccc(OC)cc1 (centres undefined)	.	.	.	100	.	/
Cc1nc(SCc2ccc(Br)cc2)[nH]c(=O)c1C	.	.	67	.	.	.
Cc1[nH]n2c(=O)c3c(nc2c1-c1ccccc1)CCC3	83	.	.	.	.	.
CN(C)c1nc(C=C(C#N)C#N)c(Cl)n1-c1ccc(F)cc1	/	/	/	87	/	/
SMILES	INS promoter inh	TNFa cytotox	VCAM1 TNFa inh	E-sel TNF inh	cytoskel mod	Phagocytosis inh
COc1cccc(N=c2oc3ccccc3cc2-c2nc3ccccc3[nH]2)c1	83	.	.	.	.	.
O=C(NCc1ccco1)C1CCCN1C(=O)Nc1ccc(Cl)cc1 (centres undefined)	.	/	/	/	/	/
C=CCn1c(SCC(=O)N2CCN(c3ccccc3)CC2)nnc1-c1ccco1	77	.	.	.	.	.
CCn1c(SCC(=O)Nc2cc(C)on2)nnc1-c1ccccc1	.	.	?	.	37	/
CN(C)C(=O)COc1ccc(Oc2ccccc2)cc1	/	/	/	.	/	/
O=C(O)C12CC3CC(C1)CC(n1cnc(Cl)n1)(C3)C2	100	.	.	.	.	/
CCc1ccc(-n2c(=O)c3c(C)c(C(=O)N(C)C)sc3n(CC(=O)NCC3CCCO3)c2=O)cc1 (centres undefined)	.	/	/	.	/	/
Cc1ccc(NC(=O)c2cccc3c2-c2ccccc2C3=O)cc1C	.	.	.	.	.	.
Cc1ccc(NC(=O)N2CCC(C(=O)NCCC3=CCCCC3)CC2)cc1	/	.	.	40.0	.	.
O=C(CSc1nc2c(sc3ccccc32)c(=O)n1-c1ccccc1)NCc1ccco1	73	/	/	/	/	.
COc1ccc(Cl)cc1-c1nc(-c2ccncc2)no1	81	.	.	.	.	.
Nc1nc(SCC(=O)Nc2cc(C(F)(F)F)ccc2N2CCOCC2)n[nH]1	.	/	/	/	/	/
CCOc1ccc(-n2ccnc2SCC(=O)Nc2nnc(CC)s2)cc1	82	.	.	.	/	/
CC(C)NC(=O)CCn1nc(-c2ccc(Cl)cc2)c2ccccc2c1=O	/	/	/	.	/	/
COc1ccc(-c2nc(SCC(=O)NCc3ccco3)c(-c3ccccc3)[nH]2)cc1OC	72	.	.	.	.	/
Cc1ccc(NS(=O)(=O)c2cc(C(=O)NCCSC3CCCCC3)ccc2C)cc1	.	.	.	.	48	.
O=C(OCC(=O)C12CC3CC(CC(C3)C1)C2)c1cccnc1Cl	.	/	/	/	/	.
O=S(=O)(c1ccc(Cl)cc1)c1snnc1-c1ccccc1	.	.	50	.	.	.
CCNC(=S)N=Nc1c(O)[nH]c2ccc(C(C)C)cc12	64	/	/	.	/	.
CCOC(=O)c1noc(C)c1C(=O)Nc1nc(C)cc(C)n1	.	/	/	.	/	/
COc1ccc(CN2C(=O)[C@@H]3C(c4ccc(F)cc4)=NO[C@@H]3C2=O)cc1	.	/	92	.	.	.
Cc1ccc(NC(=S)c2nc3ccccc3[nH]2)cc1	81	.	.	.	.	/
COc1ccc(NC(=O)c2ccc(C)o2)c([N+](=O)[O-])c1	.	/	/	/	/	/
O=C(NCc1cccnc1)C1CCN(S(=O)(=O)c2cccnc2)CC1	.	.	.	.	.	/
CCc1nnc(NC(=O)CSc2nnc(COc3cccc(C)c3)o2)s1	75	.	.	/	.	.
SMILES	INS promoter inh	TNFa cytotox	VCAM1 TNFa inh	E-sel TNF inh	cytoskel mod	Phagocytosis inh
COc1cc(NC(=O)CN2CCCCC2)c(C)cc1[N+](=O)[O-]	/	/	/	.	/	.
COc1cccc(N=c2oc3ccc(OC)cc3cc2-c2nc3ccccc3[nH]2)c1	.	.	.	.	.	.
CCNC(=O)COC(=O)c1ccc(NS(=O)(=O)c2ccc3c(c2)OCCO3)cc1	.	/	/	/	/	/
COc1ccc2ccccc2c1C(=O)/C=C\c1ccoc1	79	/	/	.	/	.
CS(=O)(=O)NCCCNc1c(Cl)cccc1[N+](=O)[O-]	74	.	.	.	.	.
CC1C/C(=C/c2ccco2)C(=O)/C(=C/c2ccco2)C1 (centres undefined)	.	/	/	.	/	.
CC(NCc1ccc2c(c1)OCO2)C(=O)N1CCc2ccccc21 (centres undefined)	.	/	/	/	/	.
CC(=NCCCn1ccnc1)c1c(C)[nH]n(-c2ccc([N+](=O)[O-])cc2)c1=O	/	/	/	.	/	/
Cc1cc(C(=O)CSc2n[nH]c(-c3ccccc3F)n2)c(C)n1Cc1cccs1	.	.	.	.	.	.
O=C(Nc1ccccc1N1CCOCC1)c1ccc2c(c1)OCO2	.	/	/	/	/	/
COCc1cc(N2CCCC2)nc(-c2ccccc2)n1	.	/	/	/	/	/
O=C(NC12CC3CC(CC(C3)C1)C2)C12CC3CC(C1)CC(n1cnc(Cl)n1)(C3)C2	/	.	.	.	.	/
C=CCNc1nnc(Sc2ncccc2[N+](=O)[O-])s1	92.9	/	/	/	/	/
